Compounds with a hit are over-represented: about 2.5% of the library has one in this group of screens.
Jurkat NFkB inh: lowers PMA/ionomycin-induced NF-kB signal in Jurkat cells; PMA/ionomycin-induced NF-kB luciferase reporter, luminescence; inhibition, % at 4 µM; hit rate 0.53% among 330,000; AID 435003; in the data active = inhibition above about 50%
KLF5 inh: suppresses KLF5 promoter-driven expression; DLD-1 KLF5 promoter-luciferase reporter, luminescence; inhibition, % at 5 µM; hit rate 0.23% among 290,000;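 active = inhibition above a per-plate limit of that plate's mean compound inhibition plus 3 SD, cut at about 60% in these data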;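 note: 0% = DMSO wells and 100% = LY294002 at 200 µM; higher means less KLF5 promoter-driven luciferase light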
aSyn UTR inh: MLPCN primary screen, SNCA 5' untranslated region | alpha-synuclein 5'UTR reporter, inhibitor activity | inhibition, % (tested at 7.5 µM) | hit rate 0.82% among 300,000 | AID 1813; in the data active = inhibition above about 60%;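 note: H4 neuroglioblastoma cells stably carrying SNCA 5'UTR luciferase fusion; 0% = DMSO wells and 100% = positive control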
ANO1 block: inhibitors of mouse TMEM16A calcium-activated chloride channel. Q8BHY3. hit rate 1.2% among 310,000. HEK293 TMEM16A/YFP iodide influx fluorescence, ionomycin. normalized B-score (activity score, 25-100; higher = stronger inhibition) at 10 µM;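 active = ratio plate-corrected score three or more library SD toward inhibition, starting fluorescence score within five deviations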;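 note: score derived from kinetic fluorescence span divided by baseline fluorescence per well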
ANO1 activ: activators or potentiators of mouse TMEM16A chloride channel | hit rate 0.3% among 340,000 | Q8BHY3 | HEK293 TMEM16A/YFP-H148Q/I152L, iodide quench fluorescence; active compounds read low | B-score at 10 µM;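 active = fluorescence-ratio B-score plate-corrected deviation score at least 3 library SD below zero, with starting fluorescence score within 5 deviations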;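 note: channel opened by trigger with iodide after compound preincubation; score built on the fluorescence ratio of max minus min over baseline; more negative score means more quench and so TMEM16A activation or potentiation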
697 NFkB inh: inhibitors of the PMA/ionomycin-induced NF-kB reporter in 697 B cells; 697 B-cell NF-kB luciferase reporter, 16 h; inhibition, % at 4 µM; hit rate 0.33% among 330,000; AID 435022; in the data active = inhibition above about 35%
697 NFkB conf: lowers PMA/ionomycin-induced NF-kB signal in 697 B cells; shares compounds with 697 NFkB inh; 697 B-cell NF-kB luciferase, 16 h; inhibition, % at 4 µM; hit rate 35% among 2,000; in the data active = inhibition mostly above about 28%, no sharp cut-off; inactive = mostly below about 22%
* marks the source's active call; other numbers are inactive results; i = inactive; ? = inconclusive; / = not tested or not shown.

SMILES | Jurkat NFkB inh | KLF5 inh | aSyn UTR inh | ANO1 block | ANO1 activ | 697 NFkB inh | 697 NFkB conf
COc1ccccc1N1CCN(C2CCCN(Cc3cc(F)cc(F)c3)C2)CC1 (configuration not stated) | 9 | -20 | -4 | i | i | -7 | /
COc1ccc(-c2csc3nc(-c4cccnc4)nc(N4CCC(C(N)=O)CC4)c23)cc1OC | 15 | -24 | -10 | i | i | 39* | 26*
COc1ccc(NS(=O)(=O)c2cc3c4c(c2)C(C)C(=O)N4CCC3)cc1 (configuration not stated) | 5 | -15 | 17 | i | i | 0 | /
Cc1cc(=O)[nH]c(N/N=C/c2c[nH]c3ccccc23)n1 | 4 | -18 | -21 | i | i | 36* | 7
Cc1nnc2ccc(-c3cccc(NS(=O)(=O)c4cc(F)ccc4F)c3)nn12 | -12 | / | 37 | i | i | 38* | -1
COc1cc2c(cc1NC(=O)CSCC(=O)O)oc1ccccc12 | 3 | -3 | -5 | i | i | 36* | -1
Cc1nc2cc(-c3cccc(F)c3)nn2c(C)c1CCC(=O)N1CCN(c2ccccn2)CC1 | 16 | / | 46 | i | i | 48* | 28
COc1ccc(CN(C)C(=O)Cc2ccc(S(=O)(=O)N3CCOCC3)s2)cc1OC | 4 | / | / | / | i | 12 | /
Cc1nc2cc(-c3ccccc3)nn2c(C)c1CCC(=O)NCc1ccco1 | 2 | -30 | ? | i | i | 46* | 37*
CC(C)[Si]1(C(C)C)OCC2OC(n3cnc4c(N)ncnc43)C(N)C2O[Si](C(C)C)(C(C)C)O1 (configuration not stated) | / | / | / | / | i | / | /
COc1cc(OC)cc(-c2cc3cc4c(cc3cn2)OCO4)c1 | -18 | / | / | / | i | -177 | /
CSc1ccc(C2NN=C(c3ccccc3)S2)cc1 (configuration not stated) | -102 | / | 68* | i | i | -263 | -279
CSc1nc2ccc(Cl)cc2[nH]1 | 1 | -40 | -50 | i | i | 1 | /
O=C(Nc1ccc2ncccc2c1)c1cccc(Br)c1 | -102 | -157 | -375 | i | i | -88 | /
CCc1cc2c(-c3ccccc3)cc(=O)oc2cc1OC(C)C(=O)NCC1CCC(C(=O)O)CC1 (configuration not stated) | -12 | 9 | 11 | i | i | 41* | 19
C[C@H]1C=CC(=O)O[C@H]1c1ccccc1 | 44 | / | -142 | i | i | 46* | 9
COc1ccccc1/C=C1\SC(=S)N(CCC(=O)NC2=NCCS2)C1=O | 0 | -12 | 35 | i | i | 35* | 48*
C/C(=N\NC(=O)c1ccc(O)cc1)c1cccc(NC(=O)c2ccccc2C)c1 | 10 | -69 | -38 | i | i | -15 | /
O=C(Nc1cc(Cl)ccc1N1CCCC1)C1=NN(c2ccccc2)C(=O)CC1 | 5 | -46 | 5 | i | i | -8 | /
CC1=CC2=NC(=O)CC(C)(C(=O)N(CC(=O)NC3CCCC3)Cc3ccccc3)N2C=C1 (configuration not stated) | 10 | -1 | -7 | i | i | 16 | /
CCOC(=O)N1CCN(S(=O)(=O)c2ccc(C(=O)NNc3nc4c(C)cccc4s3)cc2)CC1 | 3 | 2 | 50 | i | i | 6 | /
CC(C)C(c1nnnn1Cc1ccccc1)N(Cc1ccco1)Cc1cccs1 (configuration not stated) | -3 | 31 | 28 | i | -14* | 35* | 28*
COCCCNC(=S)Nc1ccc2nc3n(c(=O)c2c1)CCCCC3 | -10 | 4 | -46 | i | i | 35* | 4
O=C(O)c1ccc(NC(=O)c2cccc(S(=O)(=O)Nc3ccc(C(=O)O)cc3)c2)cc1 | -6 | -14 | 8 | i | i | 2 | /
Cn1c(C(=O)NCc2cccs2)cc2oc3ccccc3c21 | -60 | -39 | -261 | i | i | i | i
SMILES | Jurkat NFkB inh | KLF5 inh | aSyn UTR inh | ANO1 block | ANO1 activ | 697 NFkB inh | 697 NFkB conf
N#Cc1cnn2c1nc(N1CCOCC1)c1ccccc12 | -2 | -5 | 50 | i | i | 36* | 18
COc1ccc(S(=O)(=O)NCCSc2ccc(C)cc2)cc1OC | 8 | -22 | -7 | i | i | 6 | /
O=C(CCc1nc2ccccc2c(=O)[nH]1)Nc1ccc(Cl)c(Cl)c1 | 9 | -25 | -12 | i | i | 28 | /
CC(=O)Nc1ccc2nc(-c3ccccn3)[nH]c2c1 | -56 | -76 | -158 | i | i | -58 | /
Cc1cc(C)c(C#N)c(SCc2nnc(-c3ccccc3)o2)n1 | 28 | 57 | 102* | i | i | -362 | -47
CN(C)CCN(Cc1ccccc1)c1ccnc(N(C)C)c1C#N | -1 | 18 | -1 | i | i | -11 | /
Cc1cc(C)c2c(N)c(C(=O)Nc3ncc(C)s3)sc2n1 | 16 | -17 | / | i | i | -278 | -70
CCCC[C@@H]1CN=C(N)N1CC(C)(C)C | 8 | / | -14 | i | i | 14 | /
CC(C)Oc1cc(O)c2c(=O)c(-c3ccc(O)cc3)coc2c1 | -33 | -98 | -138 | i | i | -285 | -191
COc1ccc(CCNC(=O)c2cccc(C(=O)NCCc3ccc(OC)cc3)n2)cc1 | 3 | / | 17 | i | i | 6 | /
Cn1c(C(=O)NCc2ccccc2)cc2oc3ccccc3c21 | -96 | -40 | -18 | i | i | i | -331
CCCCOc1ccc(NC(=O)C(=O)NCCCn2ccnc2)cc1 | 10 | -12 | 66* | i | i | 54* | 58*
O=C(COC(=O)CCc1c[nH]c2ccccc12)Nc1ccccc1C(F)(F)F | 0 | / | / | / | i | 7 | /
CN(C(=O)Cn1c(=O)oc2cc(S(=O)(=O)N3CCCC3)ccc21)C1CCCCC1 | 4 | -11 | 11 | i | i | -7 | /
N/C(=N\OC(=O)c1cc([N+](=O)[O-])ccc1Cl)c1ccccn1 | -1 | -53 | -82 | i | i | -19 | /
COc1ccc(C(=O)N/N=C/c2ccccn2)cc1OC | -6 | -33 | -6 | i | i | 6 | /
Cc1cc(NC2CCCC2)n2ncc(-c3ccccc3)c2n1 | -112 | -2 | ? | i | i | i | i
CCCn1nc(C(=O)NNC(=O)c2cccc(S(=O)(=O)NC(C)C)c2)c2ccccc2c1=O | -5 | 1 | -4 | i | i | 4 | /
CNC(=O)c1cc(Oc2ccc(NC(=O)Nc3ccc(Cl)c(C(F)(F)F)c3)cc2)ccn1 | 29 | / | / | / | i | 63* | 59*
O=S(=O)(Nc1cccc(-c2ccc3nncn3n2)c1)c1ccccc1F | -16 | / | 30 | i | i | 18 | /
COc1ccccc1OCC(O)Cn1c(=N)n(Cc2ccccc2)c2ccccc21 (configuration not stated) | 27 | -52 | 5 | i | i | -18 | /

Assay outcomes from PubChem.
